# According to publication PMC5540273 (PLoS ONE, 2017):
# System: T1, p38-alpha
# T1 construct: gene MAPK14
# Conditions: 1 µM; n = 1
# 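Further: KINOMEscan kinase panel screen.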
smiles,measurement,value
Fc1ccc(-c2ncn(C3CCNCC3)c2-c2ccnc(Oc3ccc(-c4ccccc4)cc3)n2)cc1 [SB-245391],%Inh,96%
